Bioassay records deposited in PubChem BioAssay by National Center for Advancing Translational Sciences (NCATS).
IL-1B inflam inh: inflammasome signaling inhibition, IL-1 beta readout. THP-1 LPS/ATP IL-1B secretion, AlphaLISA, 16 h; stronger effect = lower value. activity change, % at 57.5 µM. actives 4.7% (n = 360,000); in the data active means activity change below about -50%; inconclusive means mostly about -30% to -49%
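THP-1 cells pretreated 1 hr with compounds (up to 57.5 uM final), then stimulated with LPS (250 ng/mL final) plus ATP (1.25 mM final); secreted IL-1B measured by AlphaLISA after 16 hr, decreased signal indicating inhibition.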
TDP1 cell CPT: growth inhibition of DT40 Tdp1-/-;hTDP1 cells with camptothecin (screen for TDP1 inhibitors); chicken DT40 Tdp1-/-;hTDP1 cells + 20 nM CPT, ATP luminescence, 48 h; Potency, µM (doses to about 46.2 µM), for inactives: at the top dose activity change, negative = growth inhibition, hits mostly inhibitors; actives 12% (n = 420,000); further: potency means the concentration at half of the fitted maximal effect; nearly all actives have a fitted effect of over 55% in size
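Chicken DT40 Tdp1-/- cells stably complemented with human TDP1 were seeded at 400 cells/well in medium containing 20 nM camptothecin, exposed to pin-transferred compounds, and grown at 37 °C for at least 48 hr. Viability was read as ATP luminescence.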
DT40 TDP1 no CPT: qHTS for Inhibitors of human tyrosyl-DNA phosphodiesterase 1 (TDP1): qHTS in cells in absence of CPT; DT40 Tdp1-/- hTDP1 cells, no CPT, ATP luminescence, 48 h; actives 15% (n = 420,000); Potency, µM (titrated, usually from 46.2 µM), without a hit: at the top dose activity change, negative = growth inhibition, hits mostly inhibitors; further: potency means the concentration at half of the fitted maximal effect; nearly all actives have a fitted effect of over 55% in size
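Readout: luminescence from CellTiter-Glo after 30 min in the dark at RT. Cells: DT40 Tdp1-/- with stable hTDP1, 400/well. Exposure: compounds alone, ≥48 hr, 37 °C.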
HT1080-NT tox: kills 2HG-producing HT-1080-NT fibrosarcoma cells. Potency, µM (top dose mostly 46.1 µM), for inactives: at the highest dose activity, negative = less viability, most hits filed as cytotoxic. HT-1080-NT fibrosarcoma viability, CellTiter-Glo ATP luminescence, 48 h. actives 1.6% (n = 360,000);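 further: NT is the 2HG producing partner of a matched IDH1 knockdown line; potency means the concentration at half of the fitted maximal effect; 0% = DMSO-treated cells and -100% = media-only wells without cells; nearly all actives have a fitted effect of over 55% in size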
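A 48-hour cytotoxicity screen used HT-1080-NT cells plated 2 hours before compound delivery. ATP-based CellTiter-Glo luminescence measured viability, normalized to DMSO and no-cell controls.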
ELG1 repair inh: blocks ELG1-dependent DNA repair in HEK293T cells; Potency, µM (doses to about 46.1 µM), without a hit: at the top dose activity change, negative = inhibition, most hits filed as inhibitors; actives 2.3% (n = 330,000); HEK293T ELG1-luciferase reporter, luminescence, 16 h; DNA damage induced by 5-fluorouridine; further: potency means the concentration at half of the fitted maximal effect; nearly all actives have a fitted effect of over 55% in size
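Reporter activity after DNA damage by 5-fluorouridine is monitored. Compound-treated cells incubate 16 hr at 37 °C, then ONE-Glo is added for 30 min before luminescence reading.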
HT1080 IDH1KD tx: HT-1080 IDH1 knockdown cell toxicity (counter line) | HT-1080 IDH1 knockdown viability, ATP luminescence, 48 h | Potency, µM (doses to about 46.1 µM), without a hit: top-dose activity, negative = toxicity, usual class: cytotoxic | actives 2% (n = 360,000);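 further: potency means the concentration at half of the fitted maximal effect; 0% = DMSO wells and -100% = cell-free medium wells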
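After a 2 h attachment period, IDH1KD HT-1080 cells took pin-transferred compound for 48 h at 37 °C; ATP-based luminescence after 10 min room-temperature reagent incubation reported viability.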
Numbers without * were called inactive; i = inactive; ? = inconclusive; . = not tested or not shown; ! = not active in a repeat. In the library only some 19% were active in any assay of this set; here they are far more common. Unless noted, the call rests on the fitted dose curve; in most records, active means well fitted curve in the direction sought with a large enough effect; inconclusive means small, poorly fitted or top-dose-only effect, or another doubt; inactive means no such curve, though single readings can be large; an effect the other way counts as inactive or inconclusive. Unless noted, on the % scale 0 is the no-effect control and ±100 the full control effect.

SMILES | IL-1B inflam inh | TDP1 cell CPT | DT40 TDP1 no CPT | HT1080-NT tox | ELG1 repair inh | HT1080 IDH1KD tx
O=C(N1CCN=C1SCc1cccnc1)C12CC3CC(CC(C3)C1)C2 | . | ? | 15µM* | -24% | ? | -23%
C[C@H](CO)N1C[C@H](C)[C@@H](CN(C)Cc2ccc(C(F)(F)F)cc2)OCc2cnnn2CCCC1=O | 4 | 26µM* | ? | -2% | . | -6%
COc1ccc(C2Nc3ccccc3NC3=C2C(=O)CC(C)(C)C3)cc1 (stereo unspecified) | -8 | -27% | 20% | -7% | ? | -14%
COc1ccc(C2c3c4c(n(C)c3CCN2C)CCN(C)C4c2ccc(OC)cc2)cc1 (stereo unspecified) | -55* | ? | ? | ? | 4% | ?
O=C(c1ccc(Cl)cc1)C1CCCN(Cc2ccc(Oc3ncccn3)cc2)C1 (stereo unspecified) | -3 | ? | -85% | -3% | ? | -1%
CCOc1ccc(NC(=O)CSc2nccn2-c2cccc(C)c2C)cc1 | . | 18µM* | 18µM* | . | . | .
COC(=O)c1cc(NC(=O)Cn2ncc3c([nH]c4ccccc43)c2=O)cc(C(=O)OC)c1 | . | 8% | 1% | . | . | .
CCCC(=O)N/C(N)=N/c1nc(C)c2cc(C)ccc2n1 | -20 | 18µM* | 23µM* | 2% | ? | -16%
N#CC1=C(N)N2C(=C(C#N)C1c1ccccc1)Sc1ccccc12 (stereo unspecified) | . | . | . | . | 13% | .
COc1cccc(CNc2nc(NC(C)C)nc3ccsc23)c1OC | -81* | 18µM* | 21µM* | 15µM* | . | -19%
Cc1ccc(CNC(=O)CSc2ccsc2[N+](=O)[O-])cc1 | ? | ? | 10µM* | -9% | ? | -23%
COc1ccc(-c2ccc(CN3C(CC(C)C)C(=O)N(Cc4cn(Cc5ccco5)nn4)CCS3(=O)=O)cc2)cc1OC (stereo unspecified) | -18 | ? | 16µM* | -4% | . | -3%
CC[C@]1(C(=O)OC)[C@H]2C(=O)N(Cc3ccccc3)C(=O)[C@H]2[C@H]2CN=C(SCC(=O)c3ccccc3)N21 | 0 | ? | ? | -3% | -2% | -6%
CCCC(=O)N1CCN(c2ccc(NC(=S)NC(=O)c3cccc(C)c3)cc2)CC1 | -65* | ? | 23µM* | -3% | 16µM* | -1%
COc1ccc(OCCCCn2c(-c3ccc(Cl)cc3)nc3ccccc3c2=O)cc1 | . | -27% | ? | . | . | .
CCOc1ncccc1C(=O)OC(C)C(=O)Nc1ccc(Cl)cn1 (stereo unspecified) | 27 | -27% | ? | 4% | ? | 0%
COc1ccc(S(=O)(=O)N(CC(=O)NCCc2ccccc2)c2ccc(Cl)cc2)cc1 | . | -26% | -20% | . | . | .
Nc1cc2c(cc1Cl)-c1ccccc1C2=NO | 7 | ? | ? | -4% | . | -3%
C[C@@]12CCC3[C@@](CCC4[C@@]3(C)CCC[C@@]4(C)C(=O)NCc3ccccc3)(CC1=O)C2 (stereo partly specified) | 19 | ? | 18µM* | -14% | -12% | -12%
CC(=O)N1N=C(c2ccc(C)cc2)CC1c1cn(-c2ccccc2)nc1-c1cccs1 (stereo unspecified) | . | 16µM* | ? | . | . | .
O=C(Oc1c(CN2CCOCC2)cc(Cl)c2cccnc12)c1ccccc1Cl | -91* | 2.3µM* | 2.9µM* | ? | 12µM* | 6.5µM*
COc1cccc(OC)c1C(=O)Nc1ccc2c(c1)OCCO2 | -5 | 4% | 3% | 2% | 11% | -1%
COc1cccc(NC(=O)C2CCN(S(=O)(=O)c3ccc4c(c3)C(C)(C)C(=O)N4C)CC2)c1 | 17 | 3% | ? | 2% | -3% | -3%
C(=C\c1ccccc1)/CSc1nnc(-c2ccccn2)n1Cc1ccco1 | 16 | 2.6µM* | 2.9µM* | 5.8µM* | -2% | 4.1µM*
O=C1c2oc3ccc(F)cc3c(=O)c2C(c2ccc(F)cc2)N1CCCN1CCOCC1 (stereo unspecified) | -5 | -34% | -26% | 19% | . | 23%
SMILES | IL-1B inflam inh | TDP1 cell CPT | DT40 TDP1 no CPT | HT1080-NT tox | ELG1 repair inh | HT1080 IDH1KD tx
COC(=O)c1ccc(NC(=O)CSc2nccn2CCc2ccccc2)cc1 | 3 | ? | 18µM* | 3% | ? | 7%
COc1cc(/C=C2/NC(=O)N(Cc3ccccc3F)C2=O)cc(OC)c1OC | ? | ? | 16µM* | -6% | -25% | -23%
CN(C)CC(C)(C)CNS(=O)(=O)c1ccc(Cl)c(Cl)c1 | -54*! | -24% | 2.3µM*! | -23% | 7% | 16µM*!
CCCCNC(=O)c1nn2c(C(F)(F)F)cc(-c3ccc(OC)cc3)nc2c1Br | 25 | 23µM* | ? | -13% | -4% | -6%
COc1ccc(C(=O)C[C@@H]2OC[C@H](C)N2S(=O)(=O)c2ccc(C)cc2)cc1OC | 3 | ? | 18µM* | 0% | . | -5%
COCCN1CCN(C(=O)c2ccc3nc(Cc4ccc(OC)c(OC)c4)oc3c2)CC1 | i | 12µM* | 6.5µM* | 7.3µM* | 16% | -10%
CCN(CC)c1ncnc2c1cnn2C | 3 | -17% | -27% | 14% | 11% | 0%
CCC(=O)N1CCN=C1SCc1cccc(F)c1 | -4 | -23% | ? | 8% | 1% | 6%
COc1ccc(N2CCN(C(CNS(=O)(=O)c3c(C)cc(C)cc3C)c3ccco3)CC2)cc1 (stereo unspecified) | . | ? | 26µM* | . | . | .
CCOc1ccc(C(c2c(O)cc(C)n(CCOC)c2=O)N2CCN(c3ccccc3)CC2)cc1 (stereo unspecified) | . | 1% | -9% | . | . | .
CSc1nn(Cc2cccc(F)c2)c(N(C(C)=O)C(C)=O)c1S(=O)(=O)c1ccccc1 | . | -22% | ? | . | . | .
COc1ccc(-c2cc(-c3ccccc3)c(C#N)c(SCC(=O)O)n2)cc1 | -6 | -28% | ? | 7% | . | -2%
O=C(c1ccc(S(=O)(=O)NCC2CCCO2)cc1)N1CCN(c2ccccc2F)CC1 (stereo unspecified) | 6 | -10% | -11% | 0% | -8% | 1%
CCCn1c(N)c(C(=O)CN(C)CC(=O)Nc2cc(C)ccc2C)c(=O)[nH]c1=O | 11 | 13µM* | 13µM* | 1% | ? | 0%
COc1ccc(C(CCN(Cc2ccc(OC)c(OC)c2)C(C)=O)C(C)C)cc1 (stereo unspecified) | 7 | 18µM* | ? | 0% | ? | -12%
